Experimental data as given in PubChem BioAssay (NCI).
Compounds without any hit were thinned out: in the full panel of roughly 83,000, 20% have a hit.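 The test compound was applied at a single concentration to cells in 96-well plates for 48 hours, and percent growth was recorded.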 Values without a mark were called inactive. Active and inactive are the calls of the source. How the source made its calls: active means growth percent below 10; inactive means the rest.

What was measured:
Assay in all cases: NCI-60 one-dose screen, 48 h (100 = growth as untreated, 0 = no growth, -100 = all killed)
Settings in all cases: 10 µM
[1] = test system: NCI-H23 lung
[2] = test system: NCI-H226 lung
[3] = test system: NCI-H322M lung
[4] = test system: HOP-62 NSCLC
[5] = test system: NCI-H460 lung
[6] = test system: HOP-92 NSCLC
[7] = test system: NCI-H522 lung
[8] = test system: A549/ATCC NSCLC
[9] = test system: 786-0 renal
[10] = test system: COLO 205 colon
[11] = test system: DU-145 prostate
[12] = test system: K-562 leukemia
[13] = test system: MALME-3M melanoma
[14] = test system: MDA-MB-231 breast
[15] = test system: RXF 393 renal
[16] = test system: SF-268 CNS
[17] = test system: SF-295 CNS
[18] = test system: SF-539 CNS
[19] = test system: UACC-257 melanoma
[20] = test system: M14 melanoma

Row | Compound | growth [1] | growth [2] | growth [3] | growth [4] | growth [5] | growth [6] | growth [7] | growth [8] | growth [9] | growth [10] | growth [11] | growth [12] | growth [13] | growth [14] | growth [15] | growth [16] | growth [17] | growth [18] | growth [19] | growth [20]
1 | Cc1nc(N)sc1Sc1nc2ccc(Cl)cc2c(=O)n1-c1ccc(Oc2ccccc2)cc1 | 74% | 86.4% | 111% | 116% | 82% | 74.4% | 85.3% | 70.2% | 68.5% | 102% | 92.5% | 74.4% | 95.1% | 89.3% | 86.4% | 107% | 67.8% | 93.4% | 75.7% | 76.6%
2 | NC(=O)c1ccc(Br)o1 | 95.1% | 104% | 104% | 91.7% | 109% | 114% | 88.3% | 109% | 96.8% | 103% | 109% | 105% | 109% | 101% | 112% | 101% | 97.4% | 96.5% | 114% | 108%
3 | COC(=O)[C@]12CC[C@@H](C)[C@H](C)[C@@H]1C1=CC[C@@H]3[C@@]4(C)CC(=O)[C@H](O)[C@@](C)(CO)[C@@H]4C(=O)C[C@@]3(C)[C@]1(C)CC2 | -14.2% (active) | -5.55% (active) | 18.4% | -21.5% (active) | -48.9% (active) | -22.5% (active) | -65.9% (active) | -63.6% (active) | 0.121% (active) | -64.6% (active) | -44.4% (active) | -69.5% (active) | -35.2% (active) | -34.2% (active) | -41.4% (active) | 4.33% (active) | -0.778% (active) | 16.5% | 7.73% (active) | 10.1%
4 | CC(=O)OCC(COC(C)=O)(COC(C)=O)COC(C)=O | 102% | 93.5% | 99.5% | 102% | 104% | 105% | 99.4% | 111% | 112% | 109% | 103% | 95.4% | 94.6% | 105% | 104% | 94.7% | 103% | 111% | 103% | 108%
5 | CC1=CC2OC34COC3CC(OC(=O)C(F)(F)F)C4(C)C2(C)CC1 (stereo not given) | 110% | 98.7% | 96.1% | 97.4% | 104% | 104% | 103% | 97.8% | 101% | 99.7% | 108% | 120% | 109% | 101% | 93.9% | 103% | 100% | 98.4% | 103% | 96%
6 | O=C(CCCC(=O)N/N=C/c1cc(Cl)ccc1O)N/N=C\c1cc(Cl)ccc1O | 38.4% | 40.7% | 23.7% | 24.1% | 10.2% | 24.4% | 18.3% | 29.5% | 24.8% | 16.3% | 42.9% | 13.9% | 31.2% | 37.5% | 39.2% | 26.4% | -5.9% (active) | 14.1% | -1.55% (active) | 12.9%
7 | CCOC(=O)c1sc(Nc2ncccn2)nc1-c1ccccn1 | 84.4% | 92.8% | 85% | 92% | 66.9% | 97.5% | 85.7% | 84.3% | 97.9% | 98.3% | 92.3% | 108% | 107% | 86.7% | 104% | 80.6% | 84.2% | 99.3% | 100% | 81.9%
8 | Fc1ccc(Nc2ccnc(N3CCN(c4ccnc5cc(Cl)ccc45)CC3)n2)cc1 | 44.5% | 54% | 65.5% | 62.8% | 38% | -7.36% (active) | 43.4% | 25% | 37.1% | 34.7% | 77% | 16% | 52.9% | 56% | 66.7% | 72.4% | 39.6% | 51.4% | 61.1% | 43.4%
9 | Cc1ccc(C)c2c1sc1nc3n[nH]c(N)c3c(=N)n12 | 107% | 105% | 113% | 104% | 107% | 97.2% | 87.4% | 106% | 111% | 112% | 111% | 98.3% | 128% | 101% | 112% | 109% | 106% | 101% | 104% | 108%
10 | NC(=O)C1CCCN(Cc2c[nH]c3ccccc23)C1 (stereo not given) | 95.8% | 84.5% | 98.5% | 91.1% | 106% | 96.2% | 84.6% | 96.4% | 105% | 104% | 106% | 97.3% | 99.7% | 99.8% | 95.2% | 96% | 92.7% | 92.9% | 96.5% | 99%
11 | CC(C)OP(=O)(O)c1ncc(-c2ccc(C(F)(F)F)cc2)c(NC2CCCCCC2)n1 | 62.6% | 74.1% | 91.1% | 70.5% | 41.5% | 22.8% | 48.8% | 49.2% | 81.6% | 61% | 90.1% | 36.3% | 5.39% (active) | 89.9% | 90.1% | 75.6% | 11.5% | 92.4% | 28.6% | 53.7%
12 | OC(CNC1CCCC1)Cn1c2ccccc2c2ccccc21 (stereo not given) | 31% | 99.5% | 51% | 50.1% | 8.53% (active) | 26.2% | 27.7% | 11.1% | 9.8% (active) | -66.2% (active) | 23% | 3.31% (active) | -70.8% (active) | -23.9% (active) | 31.2% | 44.8% | -29.8% (active) | -69.9% (active) | -13.2% (active) | -68.1% (active)
13 | CNC(=O)c1cc(Oc2ccc(NC(=O)Nc3ccc(Cl)c(OC4CCCCC4)c3)c(F)c2)ccn1 | 21.4% | 48.4% | 75.8% | 70.5% | 37.9% | 36% | 9.84% (active) | 26.6% | 90.4% | 33.2% | 65.6% | 17.1% | 69% | 68.7% | 79.4% | 61% | 20.5% | 59.9% | 23.3% | 40%
14 | Cc1cc(/C=C2\SC(=Nc3ccccc3)N(C3CCCC3)C2=O)c(C)n1-c1ccc(Cl)cc1 | -19.8% (active) | -66.6% (active) | -55% (active) | -69.6% (active) | -57.4% (active) | -74.2% (active) | -66.8% (active) | -27.5% (active) | -85.1% (active) | -94.5% (active) | -79.1% (active) | -22.8% (active) | -72.8% (active) | -53% (active) | -90.2% (active) | -47.5% (active) | -70.3% (active) | -70.8% (active) | -70.8% (active) | -69.9% (active)
15 | CCCCCC(=O)N1c2ccccc2NC2=C(C(=O)CC(c3ccc(OC)c(OC)c3)C2)C1c1ccc(C(F)(F)F)cc1 (stereo not given) | 51.5% | 64.8% | 70.6% | 54.8% | 76.9% | 66.4% | 37.5% | 58.5% | 65.8% | 69.2% | 85% | 28.4% | 84.3% | 69% | 1.04% (active) | 57.3% | 36.1% | 80.7% | 41.8% | 58.3%
16 | c1ccc(CC(NCCNC(Cc2ccccc2)c2ccccc2)c2ccccc2)cc1 (stereo not given) | 25% | 38% | 66.2% | 61.1% | -13.9% (active) | -9.41% (active) | -40.5% (active) | 36.8% | 35.9% | -59.5% (active) | 15.7% | -25.7% (active) | -22.5% (active) | 7.83% (active) | -8.13% (active) | 43.1% | 2.14% (active) | 32.3% | 48.5% | 2.08% (active)
